3T3 cytotox: NIH 3T3 cell cytotoxicity. NIH 3T3 viability, CellTiter-Glo ATP luminescence, 48-72 h. Potency, µM (titrated, usually from 96.7 µM), hits mostly inhibitors. hit rate 4.3% among 94,000. AID 1345082; also: nearly all actives have a fitted effect of over 55% in size
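ATP-dependent luminescence (CellTiter-Glo) served as the viability signal for NIH 3T3 cells treated with compound for 48 or 72 hr at 37 °C.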
hNpr1 antagonist: blocks ANP-stimulated signaling of human Npr1 receptor; HEK293 hNpr1 GloSensor cGMP, ANP-stimulated luminescence; hit rate 1.6% among 76,000; Potency, µM (titrated, usually from 46.3 µM), actives largely listed as inhibitors; P16066; calls by dose curve; also: nearly all actives have a fitted effect of over 60% in size
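Compound pre-incubated 30 min at room temperature on GloSensor-loaded HEK293 cells stably carrying hNpr1 and the pGS-40F cGMP biosensor. Stimulation uses hNppA at 0.1 nM final; luminescence is taken at baseline and 20 min post-agonist.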
HEK cytotox: kills HEK 293 cells | Potency, µM (top dose mostly 115 µM), actives largely listed as inhibitors | HEK 293 viability, ATP luminescence (CellTiter-Glo), 48-72 h | hit rate 6.6% among 94,000; also: nearly all actives have a fitted effect of over 60% in size
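ATP-coupled CellTiter-Glo luminescence served as viability read-out, recorded 10 min after reagent addition at room temperature. HEK 293 cells, 250 cells/well, had been incubated with pintool-transferred compound for 48 or 72 hr at 37 degree Celsius.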
FLuc inh-1: blocks purified firefly luciferase enzyme activity; P08659; purified P. pyralis luciferase, luminescence, biochemical; Potency, µM (highest dose often 115 µM), usual class: inhibitors; hit rate 2.5% among 76,000; also: nearly all actives have a fitted effect of over 65% in size
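Inhibitors were tested against purified firefly luciferase in a biochemical, low-substrate format (both substrates at 10uM) and luminescence measured with a CCD imager.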
FLuc SDR -ATP: firefly luciferase binding stabilization, ATP absent; shares compounds with FLuc inh-1; Purified FLuc-C-HiBiT, Nano-Glo HiBiT luminescence, no ATP; Potency, µM (top dose mostly 32.7 µM), most hits filed as activators; hit rate 7.8% among 1,300; also: nearly all actives have a fitted effect of over 55% in size
FLuc SDR ATP: stabilizes firefly luciferase with ATP present; shares compounds with FLuc inh-1; purified FLuc-C-HiBiT + ATP, HiBiT complementation luminescence; Potency, µM (doses to about 32.7 µM), actives largely listed as activators; hit rate 8.7% among 1,300; AID 1963319;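 also: signal reports ligand binding via conformational change of the enzyme rather than luciferase catalysis; nearly all actives have a fitted effect of over 55% in size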
FLuc inh-2: firefly luciferase enzyme inhibition; Potency, µM (top dose mostly 32.7 µM), usual class: inhibitors; shares compounds with FLuc inh-1; AID 1963320; hit rate 42% among 1,300; purified FLuc-C-HiBiT enzyme, luciferin luminescence; also: nearly all actives have a fitted effect of over 70% in size
Each line names hits and unclear results; the compound was inactive in the other large screens (follow-up assays come after a bar, where shown). In the library only some 11% were active in any assay of this set; here they are far more common. Unless noted, calls follow the shape of the dose curve; as a rule, active = well fitted curve in the direction sought with a large enough effect; inconclusive = small, poorly fitted or top-dose-only effect, or another doubt; inactive = no such curve, though single readings can be large; an effect the other way counts as inactive or inconclusive.

O=C(O)COCC(=O)N[C@H]1CCN2C(=O)c3cc(/C=C/c4ccccc4)ccc3NC(=O)[C@H]12	FLuc inh-1 7.9µM | FLuc SDR -ATP inactive | FLuc SDR ATP inconclusive | FLuc inh-2 inconclusive
CC(=O)N1CCC(C2CCN(S(=O)(=O)c3ccc(Cl)cc3C)C2)CC1 (stereo unspecified)	HEK cytotox inconclusive
O=C(COc1ccccc1F)Nc1ccc(-c2nc3ccccc3s2)cc1	none (no result: 3T3 cytotox, hNpr1 antagonist, HEK cytotox, FLuc inh-1) | FLuc SDR -ATP inactive | FLuc SDR ATP inactive | FLuc inh-2 inactive
CNC(=O)c1cccc(-c2cnc(Nc3ccccc3)c3c2CCO3)c1	3T3 cytotox 35µM, HEK cytotox 89µM, FLuc inh-1 8.9µM | FLuc SDR -ATP inactive | FLuc SDR ATP inactive | FLuc inh-2 inconclusive
CN(C)c1cccc(C(=O)Nc2cccc(-c3nnc4n3CCCC4)c2)c1	HEK cytotox inconclusive, FLuc inh-1 inconclusive
COCCN(C)C(=O)c1cn(C2CN(C(=O)Nc3ccccc3F)C2)nn1	none (no result: hNpr1 antagonist, FLuc inh-1)
COc1cc(OC)cc(C(=O)Nc2ccccc2-c2nc3ccccc3s2)c1	none (no result: 3T3 cytotox, hNpr1 antagonist, HEK cytotox, FLuc inh-1) | FLuc SDR -ATP inactive | FLuc SDR ATP inactive | FLuc inh-2 inactive
CCCCn1c(=O)c(C(=O)N2CCN(C(=O)c3ccc(Cl)nc3)CC2)nc2cccnc21	none (no result: hNpr1 antagonist, FLuc inh-1)
Cc1ccc(C(=O)NC2CCN(Cc3cccc(-c4cccs4)c3)CC2)cc1	HEK cytotox inconclusive (no result: hNpr1 antagonist, FLuc inh-1)
O=C(NCc1ccc(F)cc1)C1CCN(C(=O)c2ncn3c2COC(c2ccccc2)C3)CC1 (stereo unspecified)	FLuc inh-1 14µM | FLuc SDR -ATP inactive | FLuc SDR ATP inconclusive | FLuc inh-2 5.6µM
O=C1Nc2ccccc2OCC12CCN(CC1CCCC1)CC2	none
COc1ccc(-c2cc(N3CCC(NC(=O)CCc4ccccc4OC)CC3)n[nH]2)cc1	3T3 cytotox inconclusive, HEK cytotox inconclusive
COc1ccccc1Cn1c(=O)c(C(=O)NC(C)C)nc2cccnc21	HEK cytotox inconclusive (no result: hNpr1 antagonist, FLuc inh-1)
COc1ccc(-c2cc(N3CCC(NC(=O)c4cc(C)cc(C)c4)C3)n[nH]2)cc1 (stereo unspecified)	HEK cytotox inconclusive
Cc1nn(-c2ccccc2)c2c1C(C)N(C1CCCN([S+](=O)([O-])c3ccccc3)C1)C2=O (stereo unspecified)	HEK cytotox inconclusive (no result: hNpr1 antagonist, FLuc inh-1)
O=S(=O)(Cc1ccccc1)N[C@H]1CO[C@H]2[C@@H]1OC[C@@H]2Nc1nccc(-c2cccc(F)c2)n1	3T3 cytotox inconclusive, hNpr1 antagonist inconclusive, HEK cytotox 31.6µM
Cc1c(CCNC(=O)c2ccc(Br)o2)sc2nc(-c3ccc(Cl)cc3)nn12	none (no result: 3T3 cytotox, hNpr1 antagonist, HEK cytotox, FLuc inh-1) | FLuc SDR -ATP inactive | FLuc SDR ATP inactive | FLuc inh-2 inconclusive
Cc1ccc(Nc2ccnc(N3CCCC(C(=O)N4CCN(Cc5ccccc5)CC4)C3)n2)cc1 (stereo unspecified)	3T3 cytotox 40µM, HEK cytotox 13µM (no result: hNpr1 antagonist, FLuc inh-1)
CN(C)c1cccc(C(=O)Nc2ccc(-c3nc4ccccc4s3)cc2)c1	none (no result: 3T3 cytotox, hNpr1 antagonist, HEK cytotox, FLuc inh-1) | FLuc SDR -ATP inactive | FLuc SDR ATP inconclusive | FLuc inh-2 inconclusive
CCC[C@H](C)Oc1nc(N)c2[nH]c(=O)n(CCCCCN3CCCCC3)c2n1	none (no result: 3T3 cytotox, hNpr1 antagonist, HEK cytotox, FLuc inh-1) | FLuc SDR -ATP inactive | FLuc SDR ATP inactive | FLuc inh-2 inactive
O=C(NCCn1cccc1-c1nc(-c2ccccc2)no1)c1ccccc1F	3T3 cytotox inconclusive, HEK cytotox inconclusive, FLuc inh-1 inconclusive
CCS(=O)(=O)c1cccc(C(=O)Nc2ccc(-c3nc4ccccc4s3)c(O)c2)c1	none (no result: 3T3 cytotox, hNpr1 antagonist, HEK cytotox, FLuc inh-1) | FLuc SDR -ATP inactive | FLuc SDR ATP inactive | FLuc inh-2 inconclusive
C[S+](=O)([O-])CCn1ncc2cc(OCc3cccc(-c4ccccc4O)c3)ccc21	3T3 cytotox inconclusive, hNpr1 antagonist 31.6µM, HEK cytotox 35.5µM, FLuc inh-1 3.98µM | FLuc SDR -ATP inactive | FLuc SDR ATP inactive | FLuc inh-2 14.3µM
CCOc1ccc(-n2nc(CO)c(C(=O)NCc3cccc(OC)c3)n2)cc1	none (no result: 3T3 cytotox, hNpr1 antagonist, HEK cytotox, FLuc inh-1) | FLuc SDR -ATP inactive | FLuc SDR ATP inactive | FLuc inh-2 inconclusive
C[S+](=O)([O-])CCn1ncc2cc(OCc3cccc(-c4ccc(F)cc4)c3)ccc21	3T3 cytotox inconclusive, hNpr1 antagonist 25.1µM, HEK cytotox inconclusive, FLuc inh-1 10µM | FLuc SDR -ATP inactive | FLuc SDR ATP inactive | FLuc inh-2 inconclusive
C[C@@H]1C(=O)O[C@H]2[C@H]1CC[C@@]1(C)Cc3sc(NC(=O)c4ccncc4)nc3[C@@H](C)[C@H]21	3T3 cytotox inconclusive, hNpr1 antagonist inconclusive, HEK cytotox 56.2µM, FLuc inh-1 0.501µM | FLuc SDR -ATP inconclusive | FLuc SDR ATP inconclusive | FLuc inh-2 0.57µM
Cc1oc(C(O)c2ccccc2F)nc1C(=O)Nc1ccc(N2CCOCC2)cc1 (stereo unspecified)	HEK cytotox inconclusive, FLuc inh-1 10µM | FLuc SDR -ATP inconclusive | FLuc SDR ATP inconclusive | FLuc inh-2 16.1µM
CNc1nc(N2CC[C@@H]3C[C@H](N4CCOCC4)CC[C@@]3(COC)C2)ncc1F	none
Cc1cc2c(c(-c3nc4ccccc4s3)c1)OC(CNC(=O)CCc1cccnc1)C2 (stereo unspecified)	none (no result: 3T3 cytotox, hNpr1 antagonist, HEK cytotox, FLuc inh-1) | FLuc SDR -ATP inactive | FLuc SDR ATP inactive | FLuc inh-2 inconclusive
Cc1cn2nc(C(=O)Nc3ccc(C(=O)NCCc4cccs4)cc3)cc2c(=O)[nH]1	FLuc inh-1 4.47µM | FLuc SDR -ATP inconclusive | FLuc SDR ATP inconclusive | FLuc inh-2 8.81µM
CN1c2cc(C(=O)Nc3cccc(F)c3)ccc2C(=O)N2CCCCCC21 (stereo unspecified)	3T3 cytotox inconclusive, HEK cytotox inconclusive, FLuc inh-1 8.91µM | FLuc SDR -ATP inactive | FLuc SDR ATP inactive | FLuc inh-2 inconclusive
COc1cccc(-c2ccc(C(=O)N3CCC(NC(=O)Cc4ccccn4)CC3)cc2)c1	HEK cytotox inconclusive (no result: hNpr1 antagonist, FLuc inh-1)
COc1ccc(Cn2c(C3CCN(C(=O)c4sccc4C)CC3)n[nH]c2=O)cc1	none
Oc1ccccc1CN1CCNc2cc(-c3ccccc3)ncc2C1	3T3 cytotox 79µM, HEK cytotox 79µM, FLuc inh-1 2.5µM | FLuc SDR -ATP inconclusive | FLuc SDR ATP inactive | FLuc inh-2 inconclusive
CN1c2cc(C(=O)Nc3cccc(Cl)c3)ccc2C(=O)N2CCCCCC21 (stereo unspecified)	3T3 cytotox inconclusive, HEK cytotox inconclusive, FLuc inh-1 10µM | FLuc SDR -ATP inactive | FLuc SDR ATP inactive | FLuc inh-2 inconclusive
COc1ccccc1CN1C[C@@H](CO)[C@H](c2ccncc2)C1	none
O=C(NC1CC1)c1ccc2nnc(CC3CC3)n2c1	none (no result: hNpr1 antagonist, FLuc inh-1)

Screens as filed in PubChem.
